Outcome and AC50 data for 27 compounds are collected here from PubChem BioAssay (EPA / NIEHS).

Where “and” joins values, the source holds several entries; their conditions need not be identical. Identical values can stand only once. Some structures have more than one record in an assay (separate samples or runs), and their calls can disagree. Calls of active or inactive are those of the source. The calls were made as follows: active = hit-call score of the fitted dose curve at least 0.9, where 1 is the maximum; inactive = score below 0.9.

A short description of the assay: CCTE_Mundy_HCI_Cortical_Synap_Neur_Matur_NeuriteCount: CCTE's Synaptogenesis and Neurite Maturation Assay in rat cortical cells for Neurite Count, Mundy Lab (AID 2284222). As to the method:
CCTE_Mundy_HCI_Cortical_Synap&Neurite_Matur is a multiplexed, cell-based-readout assay that uses rat primary cortical cells with measurements taken at 288.33 hours after chemical dosing in a microplate: 96-well plate.CCTE_Mundy_HCI_Cortical_Synap_Neur_Matur_NeuriteCount is one of eight components of the CCTE_Mundy_HCI_Cortical_Synap&Neurite_Matur assay. It measures synaptogenesis and neurite maturation related to number of neurites using High Content Imaging of fluorescently labelled markers.[…] Using a type of morphology reporter, loss -of-signal activity can be used to understand developmental effects.
Cells are plated onto 96 well plates and allowed 2 hr for attachment to the substrate. At days in vitro (DIV) 5, Cytosine Arabinoside (AraC) is added to arrest glial cell growth. Chemicals are dosed and a media change is performed at DIV 7 of differentiation and is continued through DIV 12 when the experiment is terminated. Cells are fixed with […] and Hoechst Dye. Cells are stained using Millipore Mouse anti-MAP2MAB3418 (1:800) and Millipore Rabbit anti-Synaptophysinsc-1750 (1:250) primary antibodies and Alexa Fluor-488 goat anti-mouse and AlexaFluor-546 goat anti-rabbit secondary antibodies to label neuronal cell nuclei, synapses and neurites. A Cellomics ArrayScan VTi HCS Reader is used for automated image acquisition and analysis of neurite outgrowth.
With `CCOP(=S)(OCC)Oc1cc(C)nc(C(C)C)n1`, the outcome was inactive.
Same read-out and setting: as for `CCCSP(=O)(OCC)Oc1ccc(Br)cc1Cl` (stereo unspecified), the entry is “inactive”; as for `CCOP(=O)(SC(C)CC)N1CCSC1=O` (stereo unspecified), “inactive”.
The same measure, in the same setting: the entry for `S=C1NCCN1` is “inactive”.
For the compound `CCOP(=S)(OCC)SCCSCC`, the compound was classed as inactive.
`CCOP(=S)(OCC)OC(Cl)C(Cl)(Cl)Cl` (stereo unspecified): the outcome was inactive and the AC50 was 12.8 µM (active).
For `COP(=O)(NC(C)=O)SC` (stereo unspecified), the compound was called inactive.
On the same count and under the same terms, the entry for `CCOP(=O)(OCC)Oc1cc(C)nc(C(C)C)n1` is “inactive”; for `CC(=NC#N)N(C)Cc1ccc(Cl)nc1` it is “inactive”; for `CCOC(=O)CC(SP(=O)(OC)OC)C(=O)OCC` (stereo unspecified) it is “inactive”.
As to `CC[C@H](C)[C@H]1O[C@]2(C=C[C@@H]1C)C[C@@H]1C[C@@H](C/C=C(\C)[C@@H](O[C@H]3C[C@H](OC)[C@@H](O[C@H]4C[C@H](OC)[C@@H](NC)[C@H](C)O4)[C@H](C)O3)[C@@H](C)/C=C/C=C3\CO[C@@H]4[C@H](O)C(C)=C[C@@H](C(=O)O1)[C@]34O)O2`, the AC50 is 657 nM (active) and 1.79 µM (active).
In the case of `CN1COCN(Cc2cnc(Cl)s2)C1=N[N+](=O)[O-]`, the outcome was inactive.
`COP(=O)(OC)OC(Br)C(Cl)(Cl)Br` (stereo unspecified): the call was inactive and the AC50 is 50 µM (active).
With `CN(C)[C@@H]1C(=O)C(C(N)=O)=C(O)[C@@]2(O)C(=O)C3=C(O)c4c(O)cccc4[C@@](C)(O)[C@H]3[C@H](O)[C@@H]12`, the half-maximal activity concentration (AC50) was 72.5 µM (active).
As for `CSC1=N[C@@](C)(c2ccccc2)C(=O)N1Nc1ccccc1`, the result was inactive.
In the case of `CON=C(C(=O)OC)c1ccccc1CON=C(C)c1cccc(C(F)(F)F)c1`, the AC50 is 1.24 µM (active).
Consider `CCOP(=O)(NC(C)C)Oc1ccc(SC)c(C)c1` (stereo unspecified), for which the call was inactive.
Turning to `CCOP(=S)(Oc1cnc(C(C)(C)C)nc1)OC(C)C` (stereo unspecified), the AC50 was 18.6 µM (active) and the outcome was inactive.
As for `CCOP(=S)(OCC)Oc1ccc2c(C)c(Cl)c(=O)oc2c1`, the outcome was inactive.
Same read-out and setting: the entry for `C[N+]1(C)CCCCC1` is “inactive”; for `CCCSP(=O)(OCC)SCCC` it is “inactive”.
`CCCCSP(=O)(SCCCC)SCCCC`: the AC50 is 16.1 µM (active) and the outcome was inactive.
Take `CCOP(=S)(OCC)Oc1ccc([N+](=O)[O-])cc1`: the compound was called inactive.
Still for that read-out and setting: the entry for `CC1=NNC(=O)N(/N=C/c2cccnc2)C1` is “inactive”; for `COP(=O)(OC)C(O)C(Cl)(Cl)Cl` (stereo unspecified) it is “inactive”.
Consider `O=[N+]([O-])c1cc(C(F)(F)F)c(Cl)c([N+](=O)[O-])c1Nc1ncc(C(F)(F)F)cc1Cl`, for which the AC50 was 0.962 µM (active).
In the case of `CC(C)N(C(=O)SCC(Cl)=C(Cl)Cl)C(C)C`, the compound was called inactive.
